# Myeloid diff MLP – induction of myeloid progenitor differentiation, primary screen, cell-based, flow cytometry, MLPCN library; ER-HoxA9 myeloid progenitors, lysozyme-GFP differentiation; actives 1% (n = 360,000); calls only at 10 µM; AID 624256, 2012;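 active = normalized GFP-positive differentiation at or above the plate's own cutoff, the solvent-only control mean plus 3 SD; inconclusive = no clear call, values can overlap the other calls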;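 also: cells exposed to compound for four days before flow analysis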
# TPT1 inhibitor – Candida albicans TPT1 enzyme inhibitors, primary screen, biochemical, fluorescence polarization; actives 0.81% (n = 300,000); tRNA 2'-phosphotransferase TPT1 (Candida albicans SC5314); AID 1962, 2009; inhibition, % at 5 µM; recombinant caTPT1, FP RNA substrate dephosphorylation;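 active = inhibition above the mean of all tested compounds plus 3 SD, set per screening campaign, cut at about 24% in these data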;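 also: plate controls were DMSO alone for no effect and ferristatin control at 100 nM for full effect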
# HNF4A DNA FP – change in binding of human HNF4A to DNA, primary screen, biochemical, fluorescence polarization, FITC-DNA; Hepatocyte nuclear factor 4-alpha (Homo sapiens), P41235; AID 1224865, 2016; actives 0.3% (n = 360,000); 1 h; activity change, % at 10 µM; in the data active = activity change above about 30%, passing the limit was not always enough
# Rpn11 inh – Rpn11 (PSMD14) deubiquitinase inhibitors, primary screen, biochemical, fluorescence polarization, uHTS | 26S proteasome non-ATPase regulatory subunit 14 (Homo sapiens), O00487 | human 26S proteasome, Ub4-pepOG fluorescence polarization; 20S core pre-blocked with epoxomicin | inhibition, % at 20 µM | actives 0.59% (n = 360,000) | AID 588493, 2011;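 active = inhibition at 20 µM, scaled to each plate's controls, above about 33%, limit read from the data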
# Target sequence (O00487 whole entry, looked up): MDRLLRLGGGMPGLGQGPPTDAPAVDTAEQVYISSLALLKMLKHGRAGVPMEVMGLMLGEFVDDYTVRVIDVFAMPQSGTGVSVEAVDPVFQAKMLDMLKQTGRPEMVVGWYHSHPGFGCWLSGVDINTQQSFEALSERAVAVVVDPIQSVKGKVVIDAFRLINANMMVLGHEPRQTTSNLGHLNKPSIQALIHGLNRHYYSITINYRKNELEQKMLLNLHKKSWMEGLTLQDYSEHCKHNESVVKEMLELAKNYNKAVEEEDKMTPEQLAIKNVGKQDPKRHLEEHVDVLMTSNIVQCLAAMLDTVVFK
# Numbers without * were called inactive; i = inactive; ? = inconclusive; . = not tested or not shown; + = active, no number. This is a sample that favours compounds with a hit; in the whole collection about 2.1% have one here.
SMILES,Myeloid diff MLP,TPT1 inhibitor,HNF4A DNA FP,Rpn11 inh
Nc1ccc2ccc3cccc[n+]3c2c1,+,-105.8,-98.6,-218.1
CCCCCc1nc2c(c(=O)c3ccccc3n2C)c(=O)n1C1CCCCCC1,+,-1.5,7.9,35.7
Cc1cc(N(CCCl)CCCl)ccc1C=Cc1ccncn1,?,.,66.7*,.
O=C(c1cc(Cl)cc(Cl)c1)N1Cc2ccccc2-n2nncc2C1,i,.,-4.5,4.9
COc1ccc(CN2Cc3cnnn3-c3ccccc3C2c2ccccc2)cc1 (centres undefined),+,.,2.1,5.1
O=c1cc(C(F)(F)F)c2cc3c4c(c2o1)CCCN4CCC3,+,-43.7,-73.3,-122.7
O=C(O)c1nn(Cc2ccc(Cl)cc2)c2ccccc12,+,.,-3.1,-4.3
COC(=O)C1=C(c2ccccc2OCc2ccccc2)C[C@@H]2CC[C@H]1N2C(=O)NC1CCN(Cc2ccccc2)CC1,+,.,3.2,4.9
CC(C)(O)C1C2OC(=O)C1C1(O)CC3OC34C(=O)OC2C14C (centres undefined),?,.,0.5,-1.6
COc1cccc(C(c2nnnn2-c2ccc3c(c2)OCCO3)N2CCC(n3c(=O)[nH]c4ccccc43)CC2)c1OC (centres undefined),+,.,-3.7,8.2
c1ccc2c3c([nH]c2c1)CNCC3,+,4.0,0.9,-13.9
COC(=O)C1=C(c2ccc(Cl)c(C(F)(F)F)c2)C[C@@H]2CC[C@H]1N2C(=O)NCC1CC1,i,.,1.9,-2.7
Cc1ccc(S(=O)(=O)N2Cc3cnnn3-c3ccccc3C2C#N)cc1 (centres undefined),+,.,1.1,1.5
CCOC(=O)[C@]12Cc3ccccc3[C@H]1N(CCC(=O)OC)C(=O)c1cc(OC)ccc12,i,.,2.8,.
O=[N+]([O-])c1ccc(C(c2ccc([N+](=O)[O-])cc2)c2ccc([N+](=O)[O-])cc2)cc1,+,.,-2.9,7.1
CC(C(=O)c1c[nH]c2ccccc12)N1CCOCC1 (centres undefined),i,-0.1,1.9,2.1
Oc1cc2c(cc1CN1CCN(c3ccccc3)CC1)CCC2,i,-0.4,-0.2,5.3
C=CC12CN(C)C3C4COC(CC41)C1(C(=O)Nc4ccccc41)C32 (centres undefined),i,.,-0.5,0.6
CCCCn1c(NS(=O)(=O)c2ccccc2)c(C(=O)OCC)c2nc3ccccc3nc21,i,2.2,1.2,8.3
C=C(C)CC1(CC)C(=O)NC(=S)NC1=O,i,.,-6.9,1.6
C[C@]12CCC3C(CC[C@H]4C[C@H](O)CC[C@]34C)C1C[C@@H](O)[C@H]2O (some centres undefined),i,.,2.9,-5.9
CCOC(=O)CNC(=O)N1Cc2ccccc2-n2nncc2C1,+,.,-1.7,-1.3
O=C(O)c1ccc(/C=C/c2nc3ccccc3c(=O)n2-c2ccc(Br)cc2)cc1,i,-0.6,2.1,5.7
CCCCn1c(O)c(C=NCCCN(CC)CC)c(=O)[nH]c1=O,i,3.2,2.2,-1.4
C[n+]1c(-c2ccccc2)c2cc(N)ccc2c2ccc(N)cc21,+,-47.1,-47.4,-28.3
SMILES,Myeloid diff MLP,TPT1 inhibitor,HNF4A DNA FP,Rpn11 inh
CNC(=O)C[C@H]1CC[C@@H]2NC[C@H](O)COC[C@H]2O1,i,.,3.0,.
O=C1NC(=S)SC1=Cc1ccc(N(CCCl)CCCl)cc1,+,.,195.2,.
CN(Cc1cccc(-c2ccncc2)c1)C(=O)Oc1ccc([N+](=O)[O-])cc1,i,.,2.4,.
c1coc(CN2Cc3ccccc3-n3nncc3C2)c1,i,.,-2.7,1.9
O=C(COc1ccccc1)c1cn(Cc2ccccc2)c2ccccc12,+,4.2,20.3,.
Cc1cc2c(C(F)(F)F)cc(=O)oc2c2c1NCCC2,i,-22.4,22.2,.
N#CC1c2ccccc2-n2nncc2CN1Cc1cc(Cl)cc(Cl)c1 (centres undefined),?,.,1.8,7.5
C=CCNC(=S)N1Cc2cc(Br)ccc2-n2nncc2C1,i,.,0.3,5.8
NS(=O)(=O)c1ccc(-c2ccc(C=C3C(=O)NC(=S)NC3=O)o2)cc1,.,36.2*,.,.
CCCCn1c(NC(=O)c2ccc(Br)o2)c(C(=O)OCC)c2nc3ccccc3nc21,+,10.7,0.1,35.6
Clc1ccccc1N1CCN(Cc2ccc3c(c2)OCO3)CC1,i,.,1.3,0.9
Cc1[nH]c2ccccc2c1CCCNC1CCCCC1,+,-5.7,2.8,0.5
CCC(=NCCC(c1ccccc1)c1ccccc1)c1c(O)[nH]c(=O)[nH]c1=O,i,0.2,-0.2,-8.1
CN1/C(=C\C=C2C(=O)NC(=S)NC2=O)C(C)(C)c2ccccc21,+,.,60.1,7.0
N#CC1c2ccccc2-n2nncc2CN1S(=O)(=O)c1ccc(Cl)cc1 (centres undefined),i,.,2.8,-4.5
NC1C2CN3CCN(C2)CC1(c1ccccc1)C3 (centres undefined),i,-3.0,75.1*,-16.6
O=C1NC(=O)C(=Cc2ccc(-c3cc(Cl)ccc3[N+](=O)[O-])o2)C(=O)N1,+,.,-9.5,11.0
CC(C)N1CC=C(c2c[nH]c3ccccc23)CC1,+,1.6,3.0,-2.9
O=C1NC(=O)C(CCc2ccncc2)(Cc2ccc3c(c2)OCO3)C(=O)N1CCc1ccccc1 (centres undefined),+,-1.5,-0.2,-1.4
CN(C)C(=S)SSC(=S)N(C)C,+,-5.3,1.5,6.7
CN(C)c1ccc(P(=S)(N(C)C)N(C)C)cc1,i,-0.8,-0.7,-3.7
Cc1[nH]n(-c2ccccc2)c(=O)c1C(c1ccc([N+](=O)[O-])cc1)c1c(C)[nH]n(-c2ccccc2)c1=O,i,-0.3,1.2,8.9
C[C@]12CCC3C(CC[C@H]4C[C@H](O)CC[C@]34C)C1CCC2=O (some centres undefined),i,.,-5.0,-2.4
COC(=O)C1=C(c2ccc(Cl)c(C(F)(F)F)c2)C[C@@H]2CC[C@H]1N2C(=O)N1CCOCC1,i,.,4.5,-1.6
Cc1cc(Br)cn2c(CC(=O)N3CCCCC3)c(-c3ccc(F)cc3)nc12,i,.,-4.3,.
O=C(COc1ccccc1)N1CCN(C2CCCC2)CC1,i,-2.4,40.3*,3.2
COC(=O)C1=C(c2ccc(C(C)=O)cc2)C[C@@H]2CC[C@H]1N2C(=O)NC(C)C,i,.,0.7,-5.4
O=C1NC(=O)C(=C/C=C/c2coc3ccc(Br)cc3c2=O)C(=O)N1,.,38.5*,.,.
